Anthrax LF inh2 – Bacillus anthracis LF protease inhibitors, primary screen, biochemical, multiplex microsphere, MLPCN library; Lethal factor (Bacillus anthracis), P15917; multiplex microsphere protease cleavage assay; inhibition, % at 10 µM; hit rate 0.12% among 360,000
Target sequence (P15917 whole entry, looked up): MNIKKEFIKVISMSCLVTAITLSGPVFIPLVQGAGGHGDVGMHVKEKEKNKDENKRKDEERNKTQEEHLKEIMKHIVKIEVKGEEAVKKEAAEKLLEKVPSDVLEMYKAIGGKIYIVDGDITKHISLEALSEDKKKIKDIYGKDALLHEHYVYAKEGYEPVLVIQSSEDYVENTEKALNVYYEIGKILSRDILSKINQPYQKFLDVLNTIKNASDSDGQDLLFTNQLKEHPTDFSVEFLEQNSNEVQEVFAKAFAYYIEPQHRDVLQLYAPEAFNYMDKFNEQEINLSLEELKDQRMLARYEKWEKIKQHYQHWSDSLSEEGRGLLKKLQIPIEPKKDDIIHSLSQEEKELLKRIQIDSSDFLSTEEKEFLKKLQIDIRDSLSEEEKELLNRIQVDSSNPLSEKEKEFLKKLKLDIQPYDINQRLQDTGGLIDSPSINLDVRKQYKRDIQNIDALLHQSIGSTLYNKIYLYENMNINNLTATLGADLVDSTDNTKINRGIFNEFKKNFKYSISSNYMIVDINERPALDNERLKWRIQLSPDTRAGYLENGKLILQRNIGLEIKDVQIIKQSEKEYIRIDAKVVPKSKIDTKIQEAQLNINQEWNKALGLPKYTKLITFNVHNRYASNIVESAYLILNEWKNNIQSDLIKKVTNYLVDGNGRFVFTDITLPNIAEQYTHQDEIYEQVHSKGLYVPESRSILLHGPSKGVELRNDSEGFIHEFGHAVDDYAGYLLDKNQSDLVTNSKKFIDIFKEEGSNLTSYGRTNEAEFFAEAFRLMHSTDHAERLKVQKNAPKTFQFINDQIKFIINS
BoNT F protease – BoNT/F light chain protease inhibitors, primary screen, biochemical, flow cytometry, MLPCN library; Multiplex microsphere protease cleavage assay; inhibition, % at 10 µM; hit rate 0.22% among 360,000; AID 588497, 2011; in the data active = inhibition above about 35%, passing the limit was not always enough; inconclusive = no clear call, values can overlap the other calls
Bead autofluor – flagged as autofluorescent in microsphere protease counterscreen; hit rate 3.1% among 360,000; AID 624483; fluorescence intensity (test concentration not listed); compound autofluorescence counterscreen, microsphere flow cytometry; hits give high values; in the data active = fluorescence intensity above about 16000; inconclusive = no clear call, values can overlap the other calls
BoNT A protease – BoNT/A light chain protease inhibitors, primary screen, biochemical, flow cytometry, MLPCN library. multiplex microsphere protease substrate cleavage. inhibition, % at 10 µM. hit rate 0.17% among 360,000. Botulinum neurotoxin type A light chain protease (Clostridium botulinum A str. ATCC 3502)
MazF activator – activators of E. coli MazEF toxin-antitoxin RNase, primary screen, biochemical, fluorescence, uHTS; FAM/BHQ RNA-DNA oligo cleavage fluorescence, 5 h; activation, % at 20 µM; AID 504720, 2011; hit rate 0.32% among 350,000; in the data active = activation above about 50%
Hits are given with their value; 0 = inactive; ? = inconclusive; - = no result given; + = active, no number. Shown are actives, neighbours in structure and some others; about 3.6% of the full set was active somewhere. Cut-off read from the data, not from the text of the source, unless noted: active = inhibition above about 30%; inconclusive = no clear call, values can overlap the other calls; inactive = below that.

SMILES | Anthrax LF inh2 | BoNT F protease | Bead autofluor | BoNT A protease | MazF activator
CCN(CC)c1ccc(/C=N/N2CCN(Cc3cccc4ccccc34)CC2)c(O)c1 | 0 | 0 | 23476 | 0 | 0
CC(=O)Nc1ccc(C=NN=C2c3ccccc3-c3ccccc32)cc1 | 0 | 0 | 0 | 0 | 0
O=C1CCCN1CN(C(=O)c1ccccc1)c1ccc(F)cc1 | - | - | - | - | 0
O=C(O)C1CCN(Cc2cnn(-c3ccccc3)c2-n2cccc2)CC1 | 0 | 0 | 0 | 0 | 0
Cc1cc(NC(=O)CSc2nc3ccsc3c(=O)n2NC(=O)c2ccccc2)no1 | 0 | 0 | 0 | 0 | 0
Cc1cc(C)c(S(=O)(=O)N2C[C@H]3CON(C)[C@H]3C[C@H]2c2ccc(N3CCCCC3)cc2)c(C)c1 | 0 | 0 | 34680 | 0 | -
O=C(CNC(=O)c1ccccc1C(=O)O)c1ccccc1 | 0 | 0 | 22929 | 0 | 0
CCn1c(SCc2cccc(C(F)(F)F)c2)nnc1-c1ccco1 | 0 | 0 | 22937 | 0 | 0
COc1ccc(/C(O)=C2\C(=O)C(=O)N(CCN3CCOCC3)C2c2ccccc2OC)cc1 (configuration not stated) | 0 | 0 | 0 | 0 | 0
COC(=O)N1CCCc2cc(C)ccc21 | 0 | 0 | 0 | 0 | 0
CCOC(=O)C(=CNc1ccc(Cl)cn1)C(=O)OCC | 0 | 0 | 0 | 0 | 0
COc1ccc(OC)c(C2C3=C(COC3=O)Nc3cc4c(cc32)OCO4)c1 (configuration not stated) | 0 | 0 | 19754 | 0 | 0
C=CCn1cc(C(=O)NCCCOCC)c(=O)c2cc(S(=O)(=O)N(CC)CC)ccc21 | 0 | 0 | 23558 | 0 | 0
CCOC(=O)c1cc(S(=O)(=O)Nc2cccc(OC)c2)cn1C | 0 | 0 | 0 | 0 | 0
CCCCn1c(SCC(=O)NCc2ccco2)nc2ccc(N3CCOCC3)cc2c1=O | 0 | 0 | 22158 | 0 | 0
CC1CC(C)(C)NC(=S)N1CC(=O)NCc1ccc(Cl)cc1 (configuration not stated) | 0 | 47 | 0 | 0 | 0
COC(=O)c1c(N)c(C#N)c2n1CCCCC2 | 0 | 0 | 0 | 0 | 0
CCC(=NCCc1c[nH]c2ccccc12)c1c(O)n(-c2ccc(C)cc2)c(=O)[nH]c1=O | 0 | 0 | 0 | 0 | 0
c1cnc2nc3c4ccccc4c4ccccc4c3nc2c1 | 0 | 0 | 0 | 0 | 0
CC(C)(C)NC(=O)CSc1nsc(SCC(=O)NC(C)(C)C)c1C#N | 0 | 0 | 17119 | 0 | 0
CCOC(=O)CC(=O)CSc1nc2ccccc2c(=O)n1-c1ccc(C(=O)NCCOC)cc1 | 0 | 0 | 16847 | 0 | 0
Cc1ccc(O)c(-c2cc3ccccc3[nH]2)c1 | 0 | 0 | 23551 | 0 | 0
CCCOc1ccc(C(=O)C(CN2CCOCC2)c2ccccc2)cc1 (configuration not stated) | 0 | 0 | 0 | 0 | 0
Cc1cc(C)c2nc(N3C(=O)C(O)=C(C(=O)c4ccco4)C3c3cccc(O)c3)sc2c1 (configuration not stated) | 0 | 0 | 0 | 0 | 0
Cc1ccc(NC(=O)CSc2nnc(-c3ccc(S(=O)(=O)N4CCCC4)cc3)o2)cc1C | 0 | 0 | 21954 | 0 | 0
SMILES | Anthrax LF inh2 | BoNT F protease | Bead autofluor | BoNT A protease | MazF activator
Cn1c(=O)c(=O)n(C)c2cc(S(=O)(=O)N3CCC(N4CCCCC4)CC3)ccc21 | 0 | 0 | 0 | 0 | 0
Cc1cccc(Sc2c([N+](=O)[O-])ncn2C)c1 | 0 | 0 | 23323 | 0 | 0
O=C(CCNS(=O)(=O)c1ccc(Cl)cc1)NCc1ccccn1 | 0 | 0 | 17910 | 0 | 0
COc1ccc(/C=N/Nc2ccc([N+](=O)[O-])cc2)cc1O | 0 | 0 | 0 | 0 | 0
COc1ccc(C(=O)c2ccccc2)c(O)c1 | 0 | 0 | 23016 | 0 | 0
COc1ccc(S(=O)(=O)Nc2ccc3c(c2)C(=O)N([C@H](C)CO)C[C@H](C)[C@@H](CN(C)S(=O)(=O)c2cn(C)cn2)OCCCC[C@H](C)O3)cc1 | 0 | 0 | 0 | 0 | 0
Cc1ccc(NC(=O)[C@@H]2CCCN2C(=O)c2cccs2)cc1S(=O)(=O)N1CCCCC1 | 0 | 0 | 0 | 0 | 0
COC(=O)Cc1cc(=O)[nH]c(/N=C(\N)Nc2ccccc2)n1 | 0 | 0 | 21352 | 0 | 0
COc1ccc(S(=O)(=O)N2CCC[C@H]2C(=O)N2CCC[C@H]2C(=O)N(C)Cc2ccccc2)cc1C | 0 | 0 | 0 | 0 | -
CCOC(=O)c1cnc(-n2nc(C)cc2C)nc1N(C)C | 0 | 0 | 22817 | 0 | 0
CCCCCCn1cc(CN2CC(N3CCN(CCO)CC3)CS2(=O)=O)nn1 (configuration not stated) | 0 | 0 | 0 | 0 | -
CC[n+]1c(/C=C/C=C/c2ccc(N(C)C)cc2)sc2ccccc21 | 0 | + | 0 | 0 | 0
COc1ccc(NC(=S)Nc2cccc(C(C)=O)c2)cc1OC | 0 | 35.7 | 0 | 0 | 0
COc1ccc(C2C(Oc3ccccc3)C(=O)N2c2cc(C)ccc2C)cc1OC (configuration not stated) | 0 | 0 | 20605 | 0 | 0
CCN(Cc1ccccc1)C(=O)C1CCN(Cc2ccc(OC)c(OC)c2OC)CC1 | 0 | 0 | 22911 | ? | 0
CCOc1ccc(C(C)(N)C(=O)O)cc1 (configuration not stated) | 0 | 0 | 22131 | ? | 0
CC1=NC(Nc2nc(C)c3ccccc3n2)=NC(C)(C)C1 | 0 | 0 | 24864 | 0 | 0
CCOC(=O)C1(C)CCCCN1C(=O)c1cccs1 (configuration not stated) | 0 | 0 | 0 | 0 | -
C/C(=C\c1ccccc1)CN1CCN(C)CC1 | 0 | 0 | 0 | 0 | 0
C#CCn1c2ccccc2c2nc3ccccc3nc21 | 0 | ? | 0 | 0 | 0
CC(=O)CSc1nc(N)c(C#N)c(-c2cccs2)c1C#N | 0 | 0 | 0 | 0 | 0
C[C@@H]1CN([C@H](C)CO)C(=O)CCCn2cc(nn2)CO[C@H]1CN(C)S(=O)(=O)c1ccccc1F | 0 | 0 | 0 | 0 | -
Cn1cc(C2N3CC4(C)CN2CC(C)(C3)C4=O)c2ccccc21 (configuration not stated) | 0 | 0 | 0 | 0 | 0
COc1cc(C(=O)Oc2cc(N)n(S(=O)(=O)c3ccc(F)cc3)n2)cc(OC)c1OC | 0 | 0 | 0 | 0 | 245.3
COc1cc(OC)cc(C(=O)/C=C2\Sc3ccccc3N2C)c1 | 0 | 0 | 0 | 0 | 0
SMILES | Anthrax LF inh2 | BoNT F protease | Bead autofluor | BoNT A protease | MazF activator
Cc1ccc(N(C(=O)c2snc(C(N)=O)c2N)C(C(=O)NCCC(C)C)c2ccco2)cc1 (configuration not stated) | 0 | 0 | 0 | 0 | 0
COc1cc2cc(CN(C(=O)NC3CCCCC3)C3CCCC3)c(=O)[nH]c2cc1OC | 0 | 0 | 0 | 0 | 0
Cn1cnnc1SCC(=O)N(Cc1ccc2c(c1)OCO2)C1(C(=O)NC2CCCCC2)CCCC1 | 0 | 0 | 22413 | 0 | 0
CC(=O)O[C@H]1C[C@@]2(C)[C@@H](C[C@@H](O)[C@H]3[C@@]4(C)CC[C@@H](O)[C@@H](C)[C@@H]4CC[C@@]32C)/C1=C(\CCC=C(C)C)C(=O)O | 0 | 0 | 0 | 0 | 0
Brc1ccc(Oc2ncc(CN3CCOCC3)s2)cc1 | 0 | 0 | 18177 | ? | 0
CCOC(=O)/C(C#N)=C/C=C1/C=CC=CN1C | ? | 38.5 | 0 | 0 | 0
CCNS(=O)(=O)c1ccc(NS(=O)(=O)c2cc(C)ccc2C)cc1 | 0 | 0 | 0 | 0 | 0
